Laboratory results taken from publication PMC5540273 (PLoS ONE, 2017).
Where two headings read alike, the source gives them in different places.

Assays:
[1] = tested on: TAOK1; conditions: concentration: 1 μM, replicates: in singlicate; n = 1
[2] = tested on: TAOK2; conditions: concentration: 1 μM, replicates: in singlicate; n = 1
[3] = tested on: TAOK3; conditions: concentration: 1 μM, replicates: in singlicate; n = 1
[4] = tested on: TBK1; conditions: concentration: 1 μM, replicates: in singlicate; n = 1
[5] = tested on: TEC; conditions: concentration: 1 μM, replicates: in singlicate; n = 1
[6] = tested on: TESK1; conditions: concentration: 1 μM, replicates: in singlicate; n = 1
[7] = tested on: TGFBR1; conditions: n = 1
[8] = tested on: TGFBR2; conditions: concentration: 1 μM, replicates: in singlicate; n = 1
[9] = tested on: TIE1; conditions: concentration: 1 μM, replicates: in singlicate; n = 1
[10] = tested on: T1, TIE2; conditions: concentration: 1 μM, replicates: in singlicate; n = 1
T1 construct: gene TEK

[11] = concentration: 1 μM, replicates: in singlicate
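Note: KINOMEscan kinase panel screen.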

Row | Structure (SMILES) | %Inh [1] [%] | %Inh [2] [%] | %Inh [3] [%] | %Inh [4] [%] | %Inh [5] [%] | %Inh [6] [%] | %Inh [7, 11] [%] | %Inh [8] [%] | %Inh [9] [%] | %Inh [10] [%] | %Inh ([7]; 1 µM) [%]
1 | CNC(=O)c1ccc(C)c(-n2c(C)cc(OCc3ccc(F)cc3F)c(Br)c2=O)c1 | 0 | 0 | 0 | 0 | 1 | 13 | 0 | 0 | 1 | 0 | 
2 | COC(=O)c1cccc(NC(=O)NC2CCN(c3ccnc(Nc4ccc(OC)cc4)n3)C2)c1 (stereo not shown) [GSK1379746] | 0 | 0 | 0 | 0 | 14 | 13 | 41 | 0 | 0 | 0 | 
3 | COc1ccc(CSc2nnc(-c3ccc4nccn4c3)o2)cc1C(F)(F)F | 22 | 13 | 0 | 10 | 21 | 12 | 14 | 12 | 22 | 0 | 
4 | CN1c2ccc(-c3ccc(C(N)=O)cc3)cc2-c2[nH]ncc2S1(=O)=O | 0 | 28 | 0 | 0 | 0 | 19 | 13 | 11 | 0 | 0 | 
5 | NS(=O)(=O)c1cccc(N/C=C2\C(=O)Nc3ccc(S(=O)(=O)Cc4c(Cl)cccc4Cl)cc32)c1 [GSK398099] | 0 | 2 | 10 | 37 | 6 | 9 | 0 | 0 | 0 | 0 | 
6 | CC(=O)c1c(C)c2cnc(Nc3ccc(N4CCNCC4)cn3)nc2n(C2CCCC2)c1=O | 0 | 0 | 0 | 4 | 0 | 12 | 3 | 0 | 0 | 0 | 
7 | Cc1ccc(NC(=O)Nc2ccc(Cl)c(C(F)(F)F)c2)cc1-c1ccc(C(=O)Nc2ccncc2)cc1 [GSK1398470] | 0 | 0 | 0 | 17 | 8 | 23 | 0 | 7 | 6 | 0 | 
8 | FC(F)(F)c1ccccc1-c1cc(-c2c[nH]nc2-c2ccccn2)ccn1 [GW679396] | 0 | 0 | 0 | 18 | 1 | 14 |  | 10 | 0 | 7 | 0
9 | O=C1NC(=O)C(c2ccc(Cl)cc2)=C1Nc1cccc(Cl)c1 [SB-317651] | 15 | 2 | 15 | 15 | 0 | 22 | 0 | 8 | 0 | 6 | 
10 | O=C(Nc1n[nH]c2nc(-c3cccs3)c(Br)cc12)C1CCCC1 [SB-743341] | 0 | 0 | 0 | 0 | 0 | 25 | 19 | 7 | 33 | 15 | 
11 | O=c1cc(N2CCOCC2)nc2n(Cc3ccccc3F)ccn12 [GSK2297428] | 0 | 0 | 0 | 15 | 0 | 3 | 0 | 0 | 0 | 0 | 
12 | Cc1ccc(NC(=O)c2ccc(Cl)cc2)cc1-c1ccc(C(=O)Nc2ccncc2)cc1 [GSK1398467] | 0 | 0 | 0 | 7 | 12 | 14 | 1 | 0 | 0 | 0 | 
13 | CNc1nc(-c2ccc3c(N)n[nH]c3c2)cc(N2C[C@@H](C(=O)Nc3ccccc3)CC[C@H]2C)n1 [GSK2298859] | 0 | 0 | 0 | 14 | 4 | 24 | 12 | 0 | 0 | 0 | 
14 | CC(C)c1cc(-c2ccc3c(N)n[nH]c3c2)nc(N)n1 [GSK2250882] | 0 | 0 | 0 | 13 | 0 | 35 | 0 | 0 | 0 | 0 | 
15 | Fc1ccc(-c2nn3cccc(F)c3c2-c2ccncc2)cc1 [GW475620] | 0 | 0 | 0 | 22 | 0 | 4 | 17 | 11 | 7 | 1 | 
16 | Nc1nccc(-c2c(-c3ccc(F)cc3)ncn2C2CCN(Cc3ccccc3)CC2)n1 [SB-219980] | 31 | 0 | 10 | 0 | 0 | 0 | 7 | 12 | 1 | 0 | 
17 | Cc1ccc(NC(=O)Nc2ccccc2)cc1-c1ccc(C(=O)Nc2ccncc2)cc1 [GSK1398471] | 0 | 0 | 0 | 17 | 0 | 2 | 0 | 0 | 0 | 0 | 

Row | Structure (SMILES) | %Inh [1] [%] | %Inh [2] [%] | %Inh [3] [%] | %Inh [4] [%] | %Inh [5] [%] | %Inh [6] [%] | %Inh [7, 11] [%] | %Inh [8] [%] | %Inh [9] [%] | %Inh [10] [%] | %Inh ([7]; 1 µM) [%]
18 | CSc1ccc(-c2nc3n(c2-c2ccncc2)CCC3)cc1 [SKF-105561] | 0 | 14 | 9 | 0 | 11 | 8 | 15 | 13 | 0 | 0 | 
19 | Cc1ccc(NC(=O)Nc2ccc(Cl)cc2)cc1-c1ccc(C(=O)Nc2ccncc2)cc1 [GSK1398472] | 0 | 0 | 0 | 8 | 0 | 54 | 3 | 0 | 0 | 0 | 
20 | COc1ccc(CSc2nnc(-c3ccc4c(c3)CCO4)o2)cc1 | 0 | 0 | 0 | 11 | 0 | 0 | 0 | 0 | 0 | 0 | 
21 | COc1ccc(Nc2nccc(N3CCC(NC(=O)C(C)c4ccc(Cl)cc4)CC3)n2)cc1 (stereo not shown) [GSK1379812] | 0 | 0 | 0 | 21 | 0 | 0 | 3 | 0 | 0 | 0 | 
22 | Cc1cnc(N)c(/C=C/c2cncc(C(=O)NCCc3ccc(Cl)cc3Cl)c2)c1.Cl [GSK190937] | 11 | 0 | 25 | 12 | 18 | 1 | 0 | 0 | 20 | 0 | 
23 | Cc1nccc(-c2c(-c3ccc(F)cc3)ncn2CCCN2CCOCC2)n1.Cl [SB-282975] | 4 | 12 | 0 | 16 | 15 | 37 | 1 | 0 | 0 | 99.9 | 
24 | O=C(Nc1n[nH]c2nc(-c3cccs3)c(Br)cc12)C1CC1 [SB-735297] | 10 | 0 | 0 | 33 | 0 | 19 | 0 | 0 | 0 | 12 | 
25 | c1ccc(-c2ccnc3[nH]ccc23)cc1 [SB-693578] | 0 | 0 | 0 | 11 | 5 | 43 | 0 | 10 | 0 | 0 | 
26 | CCn1c(-c2c(N)noc2C)nc2cnccc21 [SB-737856] | 0 | 0 | 0 | 0 | 1 | 54 | 4 | 0 | 0 | 0 | 
27 | CCCCc1nn2ncccc2c1-c1ccnc(NC2CC2)n1 [GW684374] | 0 | 0 | 0 | 7 | 3 | 13 | 29 | 7 | 0 | 0 | 
28 | COc1ccc(CSc2nnc(-c3ccc4ncsc4c3)o2)cc1C(F)(F)F | 31 | 9 | 0 | 13 | 0 | 3 | 5 | 19 | 0 | 19 | 
29 | O=C(Nc1n[nH]c2cc(-c3ccsc3)ccc12)C1CC1 [SB-732932] | 64 | 8 | 26 | 9 | 32 | 9 | 0 | 0 | 11 | 11 | 
30 | COC(=O)C(Cc1ccccc1)NC(=O)NC1CCN(c2ccnc(Nc3ccc(F)cc3)n2)C1 (stereo not shown) [GSK1379714] | 0 | 0 | 0 | 21 | 0 | 16 | 20 | 0 | 16 | 0 | 
31 | COc1ccc(Nc2nccc(N3CCC(NC(=O)C(C)c4ccc(Cl)cc4)C3)n2)cc1 (stereo not shown) [GSK1379735] | 0 | 0 | 0 | 4 | 14 | 3 | 23 | 0 | 35 | 8 | 
32 | COc1nccc(-c2c(-c3ccc(F)cc3)ncn2CCCN2CCOCC2)n1 [SB-282852] | 0 | 0 | 0 | 19 | 0 | 8 | 20 | 0 | 0 | 33 | 
33 | O=C(Nc1n[nH]c2nc(-c3ccco3)c(Br)cc12)C1CCN(Cc2ccccc2)C1.O=C(O)[C@H](O)[C@@H](O)C(=O)O (stereo not shown) [SB-742034] | 0 | 0 | 10 | 18 | 8 | 23 | 0 | 21 | 0 | 17 | 
34 | O=C1NC(=O)C(c2ccc(Cl)cc2)=C1Nc1ccc(O)cc1 [SB-340867] | 0 | 0 | 0 | 0 | 0 | 12 | 1 | 0 | 0 | 0 | 
